Bioassay records: PubChem BioAssay, several laboratories
An excerpt weighted towards active compounds, which were near 4.2% of everything screened.
MITF act = MITF TRPM1 promoter activation in melanoma cells. SK-MEL-5 TRPM1-promoter luciferase, 24 h; % of positive control, neutral wells = 0. 300,000 tested, 0.75% active. AID 588334. activation, % at 12.5 µM;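 active means mean activation of at least 80% with every replicate also reaching 80%; inconclusive means mean reaches 80% but some replicate falls short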
AHR act = activates the human aryl hydrocarbon receptor | 320,000 tested, 2.5% active | AHR-responsive luciferase reporter cells, luminescence | activation, % at 5 µM; in the data active means activation above about 47%
FXN GAA850 act = increases GAA850 frataxin promoter reporter activity | 360,000 tested, 0.56% active | AID 540364 | HEK293 lucGAA850 FXN promoter luciferase reporter, 24 h; percent of 10 µM SAHA response | activation, % at 6 µM;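 active means activation above the average of all compounds screened plus 3 SD, cutoff fixed separately per campaign, cut at about 7.5% in these data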
esBAF inh = inhibitors of esBAF chromatin remodeling in mouse ES cells; Bmi1-luciferase knock-in reporter, 24 h; 100% = twice the neutral-well signal; reporter increase, % at 12.5 µM; 350,000 tested, 2% active; in the data active means activation above about 40%; inconclusive means no clear call, values can overlap the other calls;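 further: a rise in the Bmi1 reporter signal indicates esBAF inhibition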
Wnt bcat act = activators of Wnt/beta-catenin signaling. activation, % at 9.35 µM. 300,000 tested, 1.2% active. Wnt/beta-catenin reporter cell assay, activator, plate reader. AID 743398; in the data active means activation above about 30%, passing the limit was not always enough; inconclusive means no clear call, values can overlap the other calls
AHR act confirm = human AHR activation, confirmation; shares compounds with AHR act; human cells, AHR-responsive luciferase reporter, luminescence; 2,300 tested, 87% active; activation, % at 9 µM; in the data active means activation above about 49%;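 further: HepG2 hepatoma cells carrying a DRE-driven firefly luciferase reporter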
PXR act counter = counter-screen for AHR activators: human PXR activators | shares compounds with AHR act | cell-based PXR reporter, luciferase luminescence | activation, % at 11.6 µM | 2,300 tested, 88% active | AID 434939; in the data active means activation above about 11%;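 further: human hepatoma DPX-2 cells expressing full-length human PXR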
Target sequence (O75469 whole entry, looked up): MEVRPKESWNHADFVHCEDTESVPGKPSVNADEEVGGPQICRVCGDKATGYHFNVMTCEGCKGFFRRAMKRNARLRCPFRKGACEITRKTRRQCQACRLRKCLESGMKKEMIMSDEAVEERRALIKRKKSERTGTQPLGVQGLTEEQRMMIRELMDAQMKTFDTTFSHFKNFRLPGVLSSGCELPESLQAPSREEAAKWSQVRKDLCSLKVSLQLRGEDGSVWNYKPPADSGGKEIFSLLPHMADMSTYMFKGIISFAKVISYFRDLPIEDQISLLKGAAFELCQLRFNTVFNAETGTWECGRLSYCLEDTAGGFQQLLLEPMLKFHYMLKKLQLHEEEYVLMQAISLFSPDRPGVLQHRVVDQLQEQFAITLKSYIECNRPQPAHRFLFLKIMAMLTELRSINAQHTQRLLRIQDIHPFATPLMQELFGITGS
Hits are given with their value; 0 = inactive; ? = inconclusive; - = not tested or not shown.

SMILES	MITF act	AHR act	FXN GAA850 act	esBAF inh	Wnt bcat act	AHR act confirm	PXR act counter
Cc1c(/C=N/NC(N)=O)c2ccccn2c1C(=O)c1ccc(F)cc1	0	90.3	0	-	0	0	77.4
CC(C)CN1C(=O)c2ccc(NC(=O)c3ccco3)cc2C1=O	0	0	0	-	0	-	-
CCC(=O)N(C)C[C@@H]1Oc2ncc(-c3ccc(C#N)cc3)cc2C(=O)N([C@@H](C)CO)C[C@@H]1C	-	-	-	0	-	-	-
O=C(C1CC1)n1cc(C(=S)N2CCOCC2)c2ccccc21	0	0	0	-	-	-	-
C[C@@H]1CN([C@@H](C)CO)C(=O)c2cc(NS(=O)(=O)c3ccccc3)ccc2O[C@H]1CN(C)C(=O)Nc1ccc(F)cc1	-	-	-	0	-	-	-
C/C(=C\C(=O)c1ccc(Br)cc1)NCc1ccccc1	0	95	0	?	0	0	27
C=C(C)COc1ccc(-c2[nH]ncc2Oc2ccccc2OC)c(O)c1	0	98	0	0	0	55	66
S=c1nc2ccccc2c2nc(-c3ccccc3Cl)[nH]n12	0	133.9	0	0	0	128.6	28.4
COCC1CCCN(C(=O)c2ccc3oc(CCCc4ccccc4)nc3c2)C1 (stereo unspecified)	0	0	0	0	0	-	-
Nc1nc(-c2ccccc2)nc2sc3c(c12)CCCC3	0	92	0	?	-	89	54
CC(C)NC(=O)N(C)C[C@H]1Oc2ccc(NC(=O)NC3CCCCC3)cc2C(=O)N([C@@H](C)CO)C[C@@H]1C	-	-	-	0	-	-	-
O=C(NCCc1ccncc1)[C@H]1[C@H](CO)[C@H]2Cn3c(ccc(-c4ccncc4)c3=O)[C@H]2N1C(=O)C1CC1	-	-	-	0	-	-	-
C[C@@H]1CN([C@H](C)CO)C(=O)c2cc(C#Cc3ccccc3)cnc2O[C@@H]1CN(C)C(=O)CN(C)C	-	-	-	0	-	-	-
Cc1nc(-c2ccccn2)sc1C(=O)Nc1ccc(Cl)c(Cl)c1	0	109	0	0	-	57	40
COc1cc(-c2noc(-c3cccc(Cl)c3)n2)cc(OC)c1OC	-	0	0	0	0	-	-
COc1ccc(NC(=O)c2ccc3nc[nH]c3c2)cc1	0	80	0	0	0	79	19
COc1ccccc1NC(=O)c1ccc(SCC(=O)NCc2ccccc2Cl)c([N+](=O)[O-])c1	0	99	0	-	0	120	135
Cc1ccc(-c2[nH]c(-c3ccccc3)nc2SCC(=O)NCC2CCCO2)cc1 (stereo unspecified)	-	93	0	0	0	91	110
CN(C)c1ccc(Nc2nc(-c3cccnc3)cs2)cc1	0	89.6	0	0	-	62.5	27.2
CC(OC(=O)c1cc(O)c2ccccc2c1O)C(=O)Nc1ccc(C(N)=O)cc1 (stereo unspecified)	0	102.8	0	0	0	78.4	19.0
O=C(NC(=S)NCc1ccccc1)c1ccc2c(c1)OCO2	0	84	0	-	-	61	19
Cc1noc(C)c1NC(=O)N(C)C[C@@H]1Oc2ccc(NS(=O)(=O)c3cn(C)cn3)cc2CC(=O)N([C@@H](C)CO)C[C@@H]1C	-	-	-	0	-	-	-
COc1cccc(N=Nc2ccc3cccnc3c2O)c1	0	0	0	0	0	-	-
COc1ccccc1CNC(=O)CSc1ccsc1[N+](=O)[O-]	0	0	0	-	?	-	-
Cc1ccc(-c2cc(=O)c3cc(C)ccc3[nH]2)cc1	0	0	0	0	0	-	-
SMILES	MITF act	AHR act	FXN GAA850 act	esBAF inh	Wnt bcat act	AHR act confirm	PXR act counter
COC(=O)N/N=C/c1cn(Cc2ccccc2Cl)c2ccccc12	0	83.4	0	-	0	64.5	69.6
C[C@H]1CN([C@@H](C)CO)C(=O)c2cc(C#CCC3CCCC3)cnc2O[C@@H]1CN(C)C(=O)CN(C)C	-	-	-	0	-	-	-
CCn1c(SCC(=O)NCCc2ccccc2)nc2c([nH]c3ccccc32)c1=O	0	109	0	-	0	86	168
COc1ccccc1/C=C/C(=O)OCC(=O)NCc1ccc2c(c1)OCO2	0	0	0	0	0	-	-
Cc1onc(-c2ccccc2Cl)c1-c1nc(-c2ccccn2)no1	0	91.9	0	0	-	70.5	176.5
C[C@@H]1CN([C@@H](C)CO)C(=O)c2cc(NC(=O)C3CC3)ccc2O[C@H]1CN(C)Cc1ccc(Oc2ccccc2)cc1	-	-	-	0	-	-	-
C/C(=N/Nc1ccc(F)cc1)c1ccc(Cl)s1	0	84.5	0	0	-	67.9	-
Nc1c2c(nc3c1CCCC3)CCCC2 (tested in a mixture with another compound)	-	0	0	0	0	-	-
CS(=O)(=O)NCCCNc1ccc(C(F)(F)F)cc1[N+](=O)[O-]	0	0	0	0	0	-	-
